Results taken from ChEMBL document CHEMBL2218924, “A broad activity screen in support of a chemogenomic map for kinase signalling research and drug discovery” (Biochem J, 2013).

biological target: Serine/threonine-protein kinase PLK1 (Homo sapiens) (UniProt P53350); conditions: at 1 µM
Sequence (P53350 whole entry): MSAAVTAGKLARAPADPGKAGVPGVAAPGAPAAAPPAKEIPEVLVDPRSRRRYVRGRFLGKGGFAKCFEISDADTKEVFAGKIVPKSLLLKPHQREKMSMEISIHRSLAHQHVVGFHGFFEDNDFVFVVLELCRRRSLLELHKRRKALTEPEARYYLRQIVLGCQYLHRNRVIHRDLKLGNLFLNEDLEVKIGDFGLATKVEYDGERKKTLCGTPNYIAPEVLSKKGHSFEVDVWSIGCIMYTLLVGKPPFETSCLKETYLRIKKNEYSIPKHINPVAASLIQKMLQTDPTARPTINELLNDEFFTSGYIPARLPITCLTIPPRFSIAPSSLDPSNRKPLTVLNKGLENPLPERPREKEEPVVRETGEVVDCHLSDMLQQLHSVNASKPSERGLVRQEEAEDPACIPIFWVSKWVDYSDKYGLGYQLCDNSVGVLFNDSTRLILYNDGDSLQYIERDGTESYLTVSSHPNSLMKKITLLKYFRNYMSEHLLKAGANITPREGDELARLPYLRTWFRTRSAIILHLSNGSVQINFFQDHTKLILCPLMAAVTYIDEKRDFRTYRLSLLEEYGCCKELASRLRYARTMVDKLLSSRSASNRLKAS

Compound	residual activity [%]
CC(C)(C)c1cc(C=C(C#N)C#N)cc(Br)c1O	113
CC(C)[C@H](CO)Nc1nc(Nc2cccc(Cl)c2)c2ncn(C(C)C)c2n1	75
COC(=O)[C@@]1(O)C[C@H]2O[C@]1(C)n1c3ccccc3c3c4c(c5c6ccccc6n2c5c31)C(=O)NC4	50
N/C(=N\[N+](=O)[O-])N/N=C\c1ccc(-c2cccc([N+](=O)[O-])c2)o1	83
O=C1c2ccccc2-c2nc3nnnn3nc21	103
COc1cc2ncnc(Nc3ccc(OCc4ccccc4)cc3)c2cc1OC	97
O=c1[nH]c2ccccc2n1C1CCN(Cc2ccc(-c3nc4cc5[nH]cnc5cc4nc3-c3ccccc3)cc2)CC1	101
CCn1cnc2c(Nc3cccc(Cl)c3)nc(N[C@@H]3CCCC[C@@H]3N)nc21	71
C[S+]([O-])c1ccc(-c2nc(-c3ccc(F)cc3)c(-c3ccncc3)[nH]2)cc1 (stereo not given)	117
O=C1Nc2ccc3ncsc3c2/C1=C/c1c[nH]cn1	84
COc1cc(OC)c(/C=C2\C(=O)Nc3ccccc32)c(OC)c1	76
O=[N+]([O-])/C=C/c1ccc2c(c1)OCO2	96

biological target: Serine/threonine-protein kinase PLK1 (Homo sapiens) (UniProt P53350); conditions: at 10 µM

Compound	residual activity [%]
CC(C)(C)c1cc(C=C(C#N)C#N)cc(Br)c1O	97
CC(C)[C@H](CO)Nc1nc(Nc2cccc(Cl)c2)c2ncn(C(C)C)c2n1	45
COC(=O)[C@@]1(O)C[C@H]2O[C@]1(C)n1c3ccccc3c3c4c(c5c6ccccc6n2c5c31)C(=O)NC4	17
N/C(=N\[N+](=O)[O-])N/N=C\c1ccc(-c2cccc([N+](=O)[O-])c2)o1	78
O=C1c2ccccc2-c2nc3nnnn3nc21	64
COc1cc2ncnc(Nc3ccc(OCc4ccccc4)cc3)c2cc1OC	78
O=c1[nH]c2ccccc2n1C1CCN(Cc2ccc(-c3nc4cc5[nH]cnc5cc4nc3-c3ccccc3)cc2)CC1	80
CCn1cnc2c(Nc3cccc(Cl)c3)nc(N[C@@H]3CCCC[C@@H]3N)nc21	47
C[S+]([O-])c1ccc(-c2nc(-c3ccc(F)cc3)c(-c3ccncc3)[nH]2)cc1 (stereo not given)	99
O=C1Nc2ccc3ncsc3c2/C1=C/c1c[nH]cn1	44
COc1cc(OC)c(/C=C2\C(=O)Nc3ccccc32)c(OC)c1	77
COc1ccc2c(c[n+](C)c3c4cc5c(cc4ccc23)OCO5)c1OC	75
O=[N+]([O-])/C=C/c1ccc2c(c1)OCO2	78
